PubChem BioAssay
Activity calls are given as the source filed them.

Assay: yeast growth modulation, basal conditions, primary screen, YJM789 clinical isolate, OD600, 24 h (AID 1089);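 note: growth of clinical yeast isolate S. cerevisiae YJM 789 seeded 1000 cells per well; test concentration not given here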
Conditions: S. cerevisiae YJM789 growth, higher = more signal, called active from +8 up or from −8 down

z-score, inactive:
COCCOC(=O)N1C(=O)[C@@]2(c3cc(C#CCNC(N)=O)ccc31)[C@H](C(=O)NC[C@H](O)c1ccccc1)[C@H]1C(=O)O[C@H](c3ccccc3)[C@H](c3ccccc3)N1[C@@H]2c1ccc(OCCO)cc1 2.39
COC(=O)[C@@]1(Cc2ccc(F)cc2)[C@H]2c3cc(C(=O)N(C)C)n(CCn4cc([N+](=O)[O-])nc4C)c3C[C@H]2CN1C(=O)c1ccccc1 0.126
CN(C)CCCCNC(=O)[C@H]1C[C@H]2C(=O)N[C@@H](Cc3ccccc3)C(=O)N2[C@H]1c1cccc(OCCO)c1 -1.11
CCCCN1CC=CC23O[C@@H]4/C=C\CCC(C)OC(=O)C4[C@H]2C(=O)N(C(C)CO)[C@@H]3C1=O (stereo not given in full) 0.324
CCCCC(=C=CC[C@@H](O)c1cccc(OCCO)c1)CCO 0.633
CN1C=C(C(=O)OCCS(C)(=O)=O)C(C(=O)OCCS(C)(=O)=O)=CC(CCCO)=CC1c1ccc(CN2CCCC2)cc1 (stereo not given) 0.897
C#CCN(C/C=C/c1ccccc1)[C@H](CO[Si](C)(C)C(C)(C)C)c1ccccc1 0.253
O=C1O[C@H](c2ccccc2)[C@H](c2ccccc2)N2[C@H]1[C@@H](C(=O)N1CCN(c3ncccn3)CC1)[C@]1(C(=O)Nc3ccccc31)[C@H]2c1ccc(O)cc1 1.92
[N-]=[N+]=NCc1ccccc1[C@@H]1OC(c2ccc(OCCCO)cc2)=N[C@]1(Cc1ccccc1)C(=O)NCc1ccccc1 1.26
C=CCOC(=O)[C@H]1[C@@H]2C(=O)O[C@@H](c3ccccc3)[C@@H](c3ccccc3)N2[C@@H](c2ccc(OCCOC(=O)[C@@H]3C[C@@H]4C(=O)N[C@@H](CC(C)C)C(=O)N4[C@@H]3c3ccc(O)cc3)cc2)[C@]12C(=O)Nc1ccc(I)cc12 -3.69
CC(C)CNC(=O)[C@@]1(C)c2ccccc2C(=O)N(Cc2cc(F)cc(C(F)(F)F)c2)[C@H]1c1ccc(CO)cc1 -1.08
NCCCC[C@@H]1NC(=O)[C@H]2C[C@@H](C(=O)O)[C@@H](c3cccc(OCCO)c3)N2C1=O 1.42
CC(C)C[C@@H]1NC(=O)[C@H]2C[C@@H](C(=O)NCCCCCNC(=O)CS)[C@@H](c3ccc(O)cc3)N2C1=O 0.553
CO[C@H]1O[C@H](CO)[C@@H](OC(=O)Nc2ccccc2)[C@@H]2OC(=O)[C@H](Cc3ccccc3)C/C=C/C[C@@H](Cc3ccccc3)C(=O)O[C@@H]12 -1.03
CC(C)CNC(=O)[C@@H]1c2ccccc2C(=O)N(Cc2ccccc2Cl)[C@H]1c1ccc(CO)cc1 -0.691
CCc1cccc(NC(=O)O[C@H]2[C@H](OC(=O)Nc3ccc4c(c3)OCO4)[C@H](OC(=O)Nc3ccc4c(c3)OCO4)[C@@H](OC)O[C@@H]2CO)c1 1.5
CCN(CC)c1ccc(N2CC=CC34O[C@@H]5C=CCOC(=O)[C@@H]5[C@H]3C(=O)N(CCCO)[C@@H]4C2=O)cc1 (stereo not given in full) -0.6
C=C(CCCC)/C(=C/C[C@H](OC(C)=O)c1cccc(OCCO)c1)c1cc(C(=O)OC)ccc1OC 0.117
C=C(COC)/C(=C/C[C@H](OC(=O)c1ccncc1)c1ccc(OCCO)cc1)c1cc(C(=O)OC)ccc1OC -0.823
NC(=O)NCC#Cc1ccc2c(c1)[C@]1(C(=O)N2)[C@H](C(=O)Nc2nc3ccccc3s2)[C@H]2C(=O)O[C@H](c3ccccc3)[C@H](c3ccccc3)N2[C@@H]1c1ccc(OCCO)cc1 1.83
C=CCNC(=O)[C@H]1[C@@H]2C(=O)O[C@@H](c3ccccc3)[C@@H](c3ccccc3)N2[C@@H](c2ccc(O)cc2)[C@]12C(=O)Nc1ccc(C#CC3=CCCCC3)cc12 1.51
C=CCC(OC(C)=O)[C@@H]1[C@@H](N(Cc2cccc3ccccc23)C(=O)c2ccc(-c3ccccc3)cc2)c2cc(OCCCO)ccc2N1C(=O)c1ccc2ccccc2n1 (stereo not given in full) -0.637
O=C1c2ccccc2[C@](Cc2ccccc2I)(C(=O)O)[C@H](c2ccc(CO)cc2)N1Cc1ccccc1 -2.23
CC(C)[C@@H](C(=O)O)n1cc(-c2ccccc2)nn1 -0.0149
C/C=C/CN(C(=O)C#Cc1ccccc1)[C@H](CO[Si](C)(C)C(C)(C)C)c1ccccc1 -0.185
COCCOC(=O)N1C(=O)[C@@]2(c3cc(C#CCCO)ccc31)[C@H](c1ccc(O)cc1)N1[C@H](c3ccccc3)[C@H](c3ccccc3)OC(=O)[C@H]1[C@@H]2C(=O)N1CCc2cc(OC)c(OC)cc2C1 0.47
Cc1ccc(S[C@]2(C(=O)NC3CC3)CC(=O)N(Cc3cc(C(F)(F)F)cc(C(F)(F)F)c3)[C@@H]2c2ccc(CO)cc2I)cc1 -5.04
C[N+](C)(C)CCCC[C@@H]1NC(=O)[C@H]2C[C@@H](C(=O)NCCCCCNC(=O)CS)[C@@H](c3ccc(O)cc3)N2C1=O -4.72
CC[C@H](C)C(=O)O[C@H]1CC[C@]2(C)C3=C(CCC2C1(C)C)[C@]1(C)CC[C@H]([C@H](C)CCCC(C)C)[C@@]1(C)CC3 (stereo not given in full) 0.737
COCCOC(=O)N1C(=O)[C@@]2(c3cc(C#CCC(C(=O)OC)C(=O)OC)ccc31)[C@H](C(=O)N1CCCCCCC1)[C@H]1C(=O)O[C@H](c3ccccc3)[C@H](c3ccccc3)N1[C@@H]2c1ccccc1OCCO 0.917
C=CCOC(=O)[C@H]1[C@@H]2C(=O)O[C@@H](c3ccccc3)[C@@H](c3ccccc3)N2[C@@H](c2ccc(OCCOC(=O)[C@H]3C[C@H]4C(=O)NCC(=O)N4[C@H]3c3ccc(O)cc3)cc2)[C@]12C(=O)Nc1ccc(I)cc12 0.203
CC#CCO[Si](C#CCCCCCC)(C(C)C)C(C)C 0.176
CC(c1ccccc1)C(O)C1C=CC2C(=O)N(c3ccccc3)C(=O)C2N1Nc1ccc(C#N)cc1 (stereo not given) -2.46
O=C1c2ccccc2[C@@]2(Cc3ccccc3N(Cc3ccccc3)C2=O)[C@H](c2ccc(CO)cc2)N1Cc1ccccc1 -0.82
CC(C)CNC(=O)[C@@H]1c2ccccc2C(=O)N(CC23CC4CC(CC(C4)C2)C3)[C@H]1c1ccc(CO)cc1 -0.998
